Ten compounds from PubChem BioAssay AID488896 (Broad Institute, 2010) can be followed below.

Each structure is given as a SMILES string. In all, about 320,000 compounds went through this assay and about 3,100 (0.97%) were called active. The sample holds actives, similar compounds and a random draw of the others, so the mix is not that of the screen.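 The calls were made as follows: active = mean replicate inhibition of at least 70% and a set share of replicates each scoring 70 or more; inconclusive = meets just one of the two criteria; inactive = fails both criteria.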

Usually inhibition stands for the relative decrease from the control value, in per cent.

The target in the assay is Scavenger receptor class B member 1 (Mus musculus) (UniProt Q61009). Description: mouse SR-BI DiI-HDL uptake blockers – ldlA[mSR-BI] cells, fluorescence, single point, primary screen (AID 488896).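 Also: 0% = median of neutral control wells and 100% = median of positive control wells.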 Conditions: ldlA[mSR-BI] CHO cells, 3 h, at 12.5 µM, stronger effect = higher value.
Chain of Scavenger receptor class B member 1 (Mus musculus) (Q61009 whole entry, looked up): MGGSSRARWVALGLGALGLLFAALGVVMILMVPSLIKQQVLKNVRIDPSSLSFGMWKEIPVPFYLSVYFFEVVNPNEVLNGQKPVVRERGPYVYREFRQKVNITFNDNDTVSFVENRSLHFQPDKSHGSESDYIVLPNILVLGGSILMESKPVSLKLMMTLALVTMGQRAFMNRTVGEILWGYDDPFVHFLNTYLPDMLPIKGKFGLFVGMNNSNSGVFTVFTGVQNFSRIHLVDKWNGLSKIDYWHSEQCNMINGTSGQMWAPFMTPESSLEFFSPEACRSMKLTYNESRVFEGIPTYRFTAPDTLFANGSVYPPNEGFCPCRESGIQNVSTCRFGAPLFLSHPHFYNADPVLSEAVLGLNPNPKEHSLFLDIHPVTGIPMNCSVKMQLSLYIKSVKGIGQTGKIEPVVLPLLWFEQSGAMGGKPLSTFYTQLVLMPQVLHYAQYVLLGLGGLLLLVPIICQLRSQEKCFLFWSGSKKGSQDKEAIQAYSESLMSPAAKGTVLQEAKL
As for `CC(=O)OC1C2(CC3N4C(=O)C5(CO)SSC4(CC31O)C(=O)N5C)OC(C)C(C)(C)C2=O` (stereo not given), the inhibition was 106% (active).
Regarding `CC12CCC(O)CC1CCC1C2CCC2(C)C(C(=O)CC(O)C(F)(F)F)CCC12` (stereo not given), the inhibition is 13.2% (inactive).
The value for `CN(C)CC1Oc2ccccc2OC1(O)c1ccccc1` (stereo not given) was 1.39% (inactive); that for `COC1C(O)C(C)OC(OC2CCC3(C=O)C(CCC4C3CCC3(C)C(C5=CC(=O)OC5)CCC43O)C2)C1O` (stereo not given) was 0.038% (inactive); that for `CCOP(=O)(OCC)C(NC(=O)c1ccc(OC)cc1)C(Cl)(Cl)Cl` (stereo not given) was 6.36% (inactive).
In the case of `CC(=O)c1ccc(OC(NC(=O)Cc2ccccc2)C(Cl)(Cl)Cl)cc1` (stereo not given), the inhibition is 92.8% (active).
For the compound `CC(=O)Cc1ccc(OC(C)C)cc1`, the inhibition was -1.27% (inactive).
On to `O=C(c1ccccc1)C(O)(CN1CCCCC1)c1ccccc1` (stereo not given), for which the inhibition is -5.67% (inactive).
As for `CC1=CC(=Cc2sc3ccccc3[n+]2C)C=C(C)O1`, the inhibition was -1% (inactive).
The value for `CCC(C)(O)C(=O)OC1C(=O)OC2CC3C(C)=CC(=O)C(O)C3(C)C3C4(O)OCC23C1C(C)C4O` (stereo not given) was -10.3% (inactive).
